# Compound activity: PubChem BioAssay, National Center for Advancing Translational Sciences (NCATS)
# NS1 function inh: qHTS Assay for Inhibitors of Influenza NS1 Protein Function; Potency, µM (top dose mostly 46.1 µM); 0.4% of 270,000 active; AID 2326, 2010; calls by dose curve; also: actives are rising curves; nearly all actives have a fitted effect of over 50% in size
#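 Read-out: OD600 growth recovery of NS1-expressing budding yeast. Cells grown overnight at 30C in -URA glucose medium, washed, resuspended and diluted 1:100 in 2% galactose assay medium, pH 6.0. Same strain lacking NS1 served as positive control.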
# Pf growth 96h: Primary qHTS for delayed death inhibitors of the malarial parasite plastid, 96 hour incubation; P. falciparum luciferase reporter growth, 96 h; Potency, µM (titrated, usually from 28.7 µM), hits mostly inhibitors; 6.9% of 320,000 active; AID 504834, 2011
#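 Erythrocytes infected with luciferase-expressing P. falciparum were dispensed at 2% hematocrit and 0.05% parasitemia (final), then incubated with compounds 96 hours at 37 C in 5% CO2. Luminescence after detection reagent addition reported growth.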
# Pf growth 48h: Primary qHTS for delayed death inhibitors of the malarial parasite plastid, 48 hour incubation; 5.9% of 310,000 active; P. falciparum luciferase growth in erythrocytes, 48 h; Potency, µM (series often up to 28.7 µM), actives largely listed as inhibitors
#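 Parasite viability was followed by luminescence of a genomically integrated firefly luciferase. Cultures held 0.1% parasitemia at 2% hematocrit (final), incubated under 5% CO2 at 37 C.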
# FBPA Giardia inh: qHTS Assay for Inhibitors of Fructose-1,6-bisphosphate Aldolase from Giardia Lamblia | A8B2U2 | purified Giardia FBPA | Potency, µM (doses to about 59.6 µM), hits mostly inhibitors | 0.71% of 290,000 active | AID 2451, 2010; also: nearly all actives have a fitted effect of over 55% in size
# Target sequence (A8B2U2 whole entry, looked up): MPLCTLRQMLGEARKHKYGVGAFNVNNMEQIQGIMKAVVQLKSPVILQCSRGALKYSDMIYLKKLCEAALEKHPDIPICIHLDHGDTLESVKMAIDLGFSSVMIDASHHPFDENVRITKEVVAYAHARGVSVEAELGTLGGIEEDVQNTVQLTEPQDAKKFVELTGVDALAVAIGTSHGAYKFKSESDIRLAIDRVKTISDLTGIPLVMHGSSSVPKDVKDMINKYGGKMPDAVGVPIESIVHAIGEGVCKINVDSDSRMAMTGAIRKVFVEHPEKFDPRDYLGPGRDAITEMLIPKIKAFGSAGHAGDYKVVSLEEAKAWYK
#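 Giardia FBPA (40 nM reagent) was preincubated 10 min at RT with compound (up to 57.5 uM final), then substrate plus GAPDH/TPI/NAD/arsenate coupling system with diaphorase/resazurin was added; resorufin fluorescence (525/598 nm) was read after 20 min.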
# Shiga inhibitor: A qHTS for Small Molecule Inhibitors of Shiga Toxin; Vero cells, Shiga toxin protein synthesis inhibition reporter; 9.2% of 290,000 active; inhibition, % at 38.7 µM; in the data active = inhibition mostly above about 28%, no sharp cut-off; inactive = mostly below about 43%
# CHX counter: Cycloheximide Counterscreen for Small Molecule Inhibitors of Shiga Toxin. cell reporter, cycloheximide protein synthesis inhibition counterscreen. 12% of 300,000 active. max response, %; in the data active = max response mostly above about 13%, no sharp cut-off; inactive = mostly below about 14%; also: read at 38.3 µM for the half of the compounds with a filed dose
# Numbers stand for hits; - = inactive; ? = inconclusive; . = no result shown; [ ] = dose if it differs, or a comment. Rows were chosen to be rich in hits. Some 21% of all compounds tested hit in one or more screens of this group. Unless noted, calls follow the shape of the dose curve; as a rule, active = well fitted curve in the direction sought with a large enough effect; inconclusive = small, poorly fitted or top-dose-only effect, or another doubt; inactive = no such curve, though single readings can be large; an effect the other way counts as inactive or inconclusive.
SMILES,NS1 function inh,Pf growth 96h,Pf growth 48h,FBPA Giardia inh,Shiga inhibitor,CHX counter
Cc1ccc(-c2nn3c(C)nnc3c3ccccc23)cc1S(=O)(=O)N1CCN(CCO)CC1,-,?,?,-,-,-
O=C1CCC(=O)N1CCCCCc1nc(-c2ccccc2)no1,-,.,-,-,-,41
O=C(NCc1cn(-c2ccccc2)nc1-c1ccccc1)c1cc([N+](=O)[O-])cc([N+](=O)[O-])c1,-,?,?,-,-,-
CCOC(=O)CN1C(=O)N[C@@H](c2ccccc2)[C@H](C(=O)OC)[C@H]1C,.,.,.,-[12.9 µM],.,.
CN(C)c1ccc(/C=C/c2nnnn2-c2ccccc2)cc1,-,13µM,-,-,108,61
Nc1ccc2oc(-c3ccccc3Cl)cc(=O)c2c1O,-,-,-,-,42.5,50.3
CSc1nnc2c3ccccc3c3ccccc3c2n1,-,?,?,-,-,-
O=C(NC1CC(=O)N(c2cccc(F)c2)C1)N1CCN(C(=O)c2ccco2)CC1 (configuration not stated),.,-,-,.,.,.
COc1ccc(CCNC(=O)c2ccc(=O)[nH]c2)cc1OC,-,-,.,-,-,-
O=C(CC(=O)Nc1ccc(F)cc1F)Nc1ccc(F)cc1F,-,-,-[0.00184 µM],-,-,-
COc1ccc2c3n([n+]([O-])c2c1)CCN=C3c1ccc(Cl)cc1,.,-,-,.,.,.
O=C(COC(=O)c1cccc(N2C(=O)C3CC=CCC3C2=O)c1)c1ccccc1 (configuration not stated),-,-,-,-,55,27
Cc1nc(Sc2ccccc2)c(C#N)c(C)c1[N+](=O)[O-],-,?,7.4µM,-,-,-
COc1ccc(C2=NN(C(=O)CSc3ncccn3)C(c3ccc(C)cc3)C2)cc1 (configuration not stated),-,?,?,-,-,-
COC1=C/C(=C/c2c(N)n3nc(-c4ccc(C)cc4)sc3nc2=O)C=CC1=O,-,-,-,-,76,54
C/C=C/OC(=O)NC(c1cccc(C)c1)[C@@]1(C(=O)OCC)CCCC1=O (some centres not stated),.,.,.,-[12.9 µM],.,.
CCOc1ccc(NC(=O)c2cc(Cl)nc3ccccc23)cc1,-,-,-,-,-,-
COc1ccc(NC(=O)CCN2C(=O)C3C4CCC(C4)C3C2=O)cc1 (configuration not stated),?,-,-,-,-,17
Cc1nc(Cl)sc1C(=O)Nc1ccccc1,-,?,-,-,-,11
O=C(NCc1ccccc1C(F)(F)F)C12CN(Cc3ccccc3)CC1C(c1ccc([N+](=O)[O-])cc1)=NO2 (configuration not stated),?,?,3.3µM,-,-,18
COc1ccc(C(=O)CSc2nc(N)nc(SC)c2C#N)cc1,-,-,.,-,-,-
COc1ccc(N(CC(=O)NCc2ccccc2)C(=O)CCC(=O)Nc2cc(C)ccn2)c(OC)c1,-,0.47µM,1.7µM,-,-,-
O=C(COCC(=O)N1CCOCC1)N1CCOCC1,.,-,-,-,-,-
O=C(c1ccc(-c2ccc([N+](=O)[O-])cc2Cl)o1)N1CCOCC1,-,-,-,-,57,26
Cc1nc2cc(F)ccc2n1C1CCN(Cc2nnnn2CCc2ccccc2)CC1,-,?,9.28µM,-,-,-
SMILES,NS1 function inh,Pf growth 96h,Pf growth 48h,FBPA Giardia inh,Shiga inhibitor,CHX counter
O=C(NC1CCCCC1)c1ccc(CS(=O)(=O)Cc2ccccc2F)o1,?,?,-,-,68,20
Cc1ccc2nc(N3C(=O)C(O)=C(C(=O)c4ccco4)C3c3ccc(O)cc3)sc2c1 (configuration not stated),?,?,-,-,-,16
O=C(NCc1ccco1)c1sc2ccccc2c1Cl,-,3.3µM,-,-,84,25
COc1ccccc1C(=O)NC(CCSC)C(=O)NCC(c1ccccc1OC)N1CCCC1 (configuration not stated),.,-,?,.,.,.
Cn1cccc1C(=O)N1CCC2(CCCN(C(=O)Nc3ccccc3)C2)CC1,.,.,.,-,.,.
O=C(NCc1ccco1)c1cccc(NC(=O)c2ccco2)c1,-,.,-,-,-,-
O=C(Nc1ccccc1)N1N=C(c2ccc(F)cc2)CC1c1ccc(F)cc1 (configuration not stated),-,?,-,-,-,-
Cc1[nH]c2ccccc2c1C(=O)CSC(=S)N1CCOCC1,-,-,-,-,84,17
S=C(NC1CCCC1)N1CCN(c2ccc(Cl)cc2)CC1,-,-,-,-,-,-
COCC(=O)N1CCC(Oc2ccc(C(=O)N3CCN(C)C[C@@H]3C(C)C)cc2)CC1,-,-,-,-,-,-
COC(=O)C1=C(C)N(Cc2ccccc2)C(=NCc2ccc(OC)cc2)N[C@H]1c1ccc(Br)cc1,-,?,-,-,-,-
CCOc1ccccc1NC(=O)c1cnccn1,-,12µM,?,-,-,-
COC(=O)[C@@]1(OC)C[C@@H]2O[C@@]1(C)n1c3ccccc3c3c4c(c5c6ccccc6n2c5c31)C(=O)N(C)C4,.,.,.,-[12.9 µM],-,-
Cc1nn(-c2nc3ccccc3s2)c(N)c1-c1ccc(Cl)cc1,-,.,-,-,54,33
Cc1nnc(-c2ccccc2)o1,-,-,-,-,-,-
CC1(C)Cc2c(cnn2-c2ccccc2)C(NC(=O)CCc2ccc(=O)[nH]n2)C1 (configuration not stated),-,-,-,-,-,-
O=C(O)c1cnn(-c2nc(-c3ccc(F)cc3)cs2)c1C(F)(F)F,-,-[1.15 µM],-,?,73,-
C/C(=N\NC(N)=O)c1ccc(-n2ccnc2)cc1,.,-,-,-,-,-
COc1ccccc1NC(=S)NC(=O)C1CC1,-,-,-,-,-,-
O=C(Cc1ccc(Cl)cc1)Nc1ccccc1C(=O)Nc1ccc(C(=O)O)cc1,.,-,-,-,-,-
COC(=O)C1=CN(Cc2ccc(C)cc2)C=C(C(=O)OC)C1c1cc(OC)c(OC)c(OC)c1,-,?,1.5µM,-,-,-
O=C(Nc1cccc(-c2cccc(Cl)c2)c1)C1CCN(Cc2ccon2)CC1,-,8.3µM,-,-,-,-
Cc1cc(C)c2nc(NC(=O)C3CSC4(C)CCC(=O)N34)sc2c1 (configuration not stated),.,-,-,.,.,.
O=c1sc(Nc2ccccc2)nc2ccsc12,-,?,.,-,91.5,80.1
C/C(=N\NC(=O)OC(C)(C)C)c1ccccc1Br,-,-,-,-,62.8,59.2
SMILES,NS1 function inh,Pf growth 96h,Pf growth 48h,FBPA Giardia inh,Shiga inhibitor,CHX counter
O=C1c2cccc3c(N4CCCCC4)ccc(c23)C(=O)N1c1ccc(O)cc1,.,-,-,-,-,18
CCCCn1c(=NC(=O)c2ccco2)c(C(=O)OCC)cc2c(=O)n3ccccc3nc21,-,.,?,-,-,-
COc1ccc(-c2nnc3c4ccccc4c(C)nn23)cc1S(=O)(=O)N1CCN(CCO)CC1,-,2.6µM,4.7µM,-,-,-
COc1ccccc1CC(=O)Nc1ccc(-c2nnc(-c3ccco3)o2)cc1,-,-,8.3µM,-,-,24
CC(Oc1ccccc1)C(=O)NNC(=O)c1ccccn1 (configuration not stated),-,?,9.3µM,-,-,-
CC(=O)N1Cc2ccccc2CC1C(=O)N1CCN(c2ccccc2)CC1 (configuration not stated),.,?,-,-,-,-
